Active and inactive are the calls of the source. Rule for the calls: active = hit-call score of the fitted dose curve at least 0.9, where 1 is the maximum; inactive = score below 0.9.

The assay in a line: ATG_CMV_CIS: Attagene CIS-FACTORIAL HepG2 Assay for human CMV (Internal Marker) (AID 2282928).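 Note: endpoint acts as a background internal control marker rather than a target.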 Conditions: HepG2 CMV promoter reporter, transcription factor profiling; actives raise or lower the signal. Here is the method:
ATG_CIS is a cell-based, multiplexed-readout assay that uses HepG2, a human liver cell line, with measurements taken at 24 hours after chemical dosing in a 24-well plate.ATG_CMV_CIS is one of 52 assay component(s) measured or calculated from the ATG_CIS assay. It is designed to make measurements of mRNA induction, a form of inducible reporter, as detected with fluorescence intensity signals by Reverse transcription polymerase chain reaction (RT-PCR) and Capillary electrophoresis technology.Data from the assay component ATG_CMV_CIS was analyzed into 1 assay endpoint. This assay endpoint, ATG_CMV_CIS, was analyzed with bidirectional fitting relative to DMSO as the negative control and baseline of activity. Using a type of inducible reporter, measures of mRNA for gain or loss-of-signal activity can be used to understand the background control at the transcription factor-level as they relate to the gene . Furthermore, this assay endpoint can be referred to as a secondary readout, because this assay has produced multiple assay endpoints where this one serves a background control function. To generalize the intended target to other relatable targets, this assay endpoint is annotated to the background measurement intended target family, where the subfamily is internal marker.
Human liver HepG2 cells are transiently transfected with multiple reporter transcription units (MRTUs) in 6-well plates using FuGene 6 reagent (Roche; 3 ml FuGene/1 mg DNA). The MRTU constructs are regulated by a cis-regulating element (promoter). […] A major difference between the CIS and TRANS system is that in CIS activities of endogenous TFs are measured, whereas the TRANS assay evaluates changes in activities of exogenous, chimeric NR-Gal4 proteins. […] At the end of 24 hour incubation, total RNA was isolated using TriZol reagent (Invitrogen). The isolated RNA is then reverse-transcribed using oligo(dT) primer and Mo-MLV reverse transcriptase (Invitrogen) with DNAse I (Ambion) treatment for 30 min. The one-tenth of the produced cDNA was amplified by PCR using Taq DNA polymerase (Invitrogen) and two reporter sequence-specific primers. The PCR products were fluorescently labeled by primer extension with 6-arboxyfluorescein (6-FAM) 5'-labeled reporter sequence-specific primer (2 min at 95 C, 20 s at 68 C and 10 min at 72 C) and these products were digested with 5U of HpaI (New England Biolabs) for 2h at 37 C. The fragments were purified using Qiaquick PCR columns (Qiagen), analyzed on an ABI 3130xL genetic analyzer (Applied Biosystems) with peak positions identified by using a set of X-rhodamine (ROX)-labeled MapMarker1000 molecular weight standards (BioVentures). The raw capillary electrophoresis data was processed using Attagraph software (Attagene).
In the case of `O=C1c2c(O)ccc(Nc3ccc(CCO)cc3)c2C(=O)c2c([N+](=O)[O-])ccc(O)c21`, the concentration at half-maximal activity (AC50) was 12 µM (active).

On to `O=C(O)C(F)(F)C(F)(F)C(F)(F)C(=O)O`, for which the outcome was inactive. As to `O=c1cccc[nH]1`, the compound was classed as inactive.

Consider `FC(F)(F)C(F)(F)C(F)(F)C(F)(F)C(F)(F)C(F)(F)C(F)(F)CCI`, for which the outcome was inactive.

As for `COCCOCCC[Si](C)(O[Si](C)(C)C)O[Si](C)(C)C`, the outcome was inactive.

On to `CCOCN(C(=O)CS(=O)(=O)O)c1c(C)cccc1CC`, for which the compound was called inactive.

As to `NC(=O)C(F)(F)C(F)(F)C(F)(F)C(F)(F)C(F)(F)C(F)(F)C(F)(F)F`, the outcome was inactive. The same measure, in the same setting: then `O=S(=O)(Cl)C(F)(F)C(F)(F)C(F)(F)C(F)(F)C(F)(F)C(F)(F)C(F)(F)C(F)(F)F`, with “inactive”. In the case of `CCCCC(CC)COC(=O)c1ccc(N(C)C)cc1` (stereo not given), the AC50 is 53.9 µM (active).

Regarding `C=CC(=O)OCCC(F)(F)C(F)(F)C(F)(F)C(F)(F)F`, the outcome was inactive. On to `CCc1cc(Cc2cc(CC)c(N)c(CC)c2)cc(CC)c1N`, for which the AC50 is 6.64 µM (active).

With `Cc1ccc2c(c1)OCC(=O)CO2`, the compound was called inactive. Still for that read-out and setting: next, `O=C(O)C(F)(F)C(F)(F)C(F)(F)C(F)(F)C(F)(F)C(F)(F)C(F)F`: “inactive”; `CC1=CCC(=O)O1`: “inactive”; `CCCCCCCC/C=C\CCCCCCCC(=O)OCC(O)CO` (stereo not given): “inactive”. Still for that read-out and setting: then `CNS(=O)(=O)C(F)(F)C(F)(F)C(F)(F)C(F)(F)C(F)(F)C(F)(F)C(F)(F)C(F)(F)F`, with “inactive”; and `N#CCCOCCC#N`, with “inactive”. Take `CC(C)(C)c1cc(Cc2cc(C(C)(C)C)c(O)c(C(C)(C)C)c2)cc(C(C)(C)C)c1O`: the result was inactive. Same read-out and setting: next, `Cc1ccc(O)cn1`: “inactive”; `CC(C)(C)c1cc(CCC(=O)NCCCCCCNC(=O)CCc2cc(C(C)(C)C)c(O)c(C(C)(C)C)c2)cc(C(C)(C)C)c1O`: “inactive”; `Nc1c(Br)cc([N+](=O)[O-])cc1Br`: “inactive”. Still for that read-out and setting: next, `COCCC(=O)OC`: “inactive”; `O=c1[nH]cccc1O`: “inactive”; `COC(F)(C(F)F)C(F)(F)F` (stereo not given): “inactive”. Same read-out and setting: next, `O=C(F)C1(F)C(F)(F)C(F)(F)C(F)(F)C(F)(F)C1(F)F`: “inactive”; `OCC(F)(F)C(F)(F)C(F)(F)CO`: “inactive”.

As to `O=S(=O)(O)CCC(F)(F)C(F)(F)C(F)(F)C(F)(F)F`, the compound was called inactive. Same read-out and setting: then `Nc1cc([N+](=O)[O-])cc(Cl)c1O`, with “inactive”; and `O=C(O)C(F)(F)C(F)(F)C(F)(F)OC(F)(F)F`, with “inactive”.

Regarding `FC(F)(F)C(F)(F)C(F)(F)C(F)(F)C(F)(F)C(F)(F)CC[Si](Cl)(Cl)Cl`, the compound was called inactive. Take `O=C=NCc1cccc(CN=C=O)c1`: the outcome was inactive. Same read-out and setting: then `CC(=O)c1ccccc1N`, with “inactive”. Same read-out and setting: then `O=C(c1ccccc1)c1ccc(Cl)cc1`, with “inactive”; and `OCC1CCCO1` (stereo not given), with “inactive”; and `CCOC(C=C(C)CCC=C(C)C)OCC`, with “inactive”. Consider `O=C(Cl)C(F)(F)C(F)(F)C(F)(F)C(F)(F)C(F)(F)C(F)(F)C(F)(F)F`, for which the AC50 is 63.3 µM (active). On to `CCCCCCCC/C=C\CCCCCCCC(=O)N(C)CC(=O)O`, for which the call was inactive.

Regarding `CCCCCCCCCc1ccc(OCCO)cc1`, the concentration at half-maximal activity (AC50) was 13.3 µM (active). In the case of `OCC(F)(F)C(F)(F)C(F)(F)C(F)(F)C(F)(F)C(F)(F)C(F)(F)C(F)(F)CO`, the result was inactive.

As for `CN(N=O)C(=O)N[C@@H]1[C@@H](O)[C@H](O)[C@@H](CO)O[C@@H]1O`, the compound was classed as inactive.

The AC50 is the concentration giving half of the maximal activity seen.

The values are drawn from PubChem BioAssay (EPA / NIEHS).
